# PubChem BioAssay AID2284117 (EPA ToxCast)
# The source made the active and inactive calls. The calls were made as follows: active = hit-call score of the fitted dose curve at least 0.9, where 1 is the maximum; inactive = score below 0.9.
# Biological target: human PDE4A1A Phosphodiesterase, PDE4A (gene 5141) (UniProt P27815)
# Assay: ERF_FR_ENZ_hPDE4A: Eurofins (ERF) Enzymatic LeadHunter Assay for human PDE4A1A Phosphodiesterase
# Protocol: ERF_FR_ENZ_hPDE4A is a biochemical, single-readout assay that uses extracted gene-proteins in a cell-free assay. Measurements were taken 0.33 hour after chemical dosing in a 96-well plate. See PDE4A1A Human Phosphodiesterase Enzymatic Assay, Cerep.ERF_FR_ENZ_hPDE4A is an assay component calculated from the ERF_FR_ENZ_hPDE4A assay. It is designed to measure enzyme activity using a type of enzyme reporter as detected by scintillation counting with radiometry technology.Data from the assay component ERF_FR_ENZ_hPDE4A was analyzed at the assay endpoint, ERF_FR_ENZ_hPDE4A, in the positive analysis fitting direction relative to DMSO as the negative control and baseline of activity. Using a type of enzyme reporter, loss-of-signal activity can be used to understand changes in enzymatic activity as they relate to gene PDE4A. To generalize the intended target to other relatable targets, this assay endpoint is annotated to the phosphodiesterase intended target family, where the subfamily is cyclic nucleotide signaling.
# Human cells are incubated for 10 minutes at room temprature with [3H]cAMP + cAMP (0.5uM) as sunstrate and Nitrendipine as control inhibitor. Test Sample Requirements: Minimum for 1) Screen: 60 ul of 10 mM stock -OR- 1 mg (pre-weighed) for 10 uM final testing. 2) Dose Response: 90 ul of 10 mM stock -OR- 1 mg (pre-weighed) for a top concentration at 10 uM.
# Chain of human PDE4A1A Phosphodiesterase, PDE4A (gene 5141) (P27815 whole entry, looked up): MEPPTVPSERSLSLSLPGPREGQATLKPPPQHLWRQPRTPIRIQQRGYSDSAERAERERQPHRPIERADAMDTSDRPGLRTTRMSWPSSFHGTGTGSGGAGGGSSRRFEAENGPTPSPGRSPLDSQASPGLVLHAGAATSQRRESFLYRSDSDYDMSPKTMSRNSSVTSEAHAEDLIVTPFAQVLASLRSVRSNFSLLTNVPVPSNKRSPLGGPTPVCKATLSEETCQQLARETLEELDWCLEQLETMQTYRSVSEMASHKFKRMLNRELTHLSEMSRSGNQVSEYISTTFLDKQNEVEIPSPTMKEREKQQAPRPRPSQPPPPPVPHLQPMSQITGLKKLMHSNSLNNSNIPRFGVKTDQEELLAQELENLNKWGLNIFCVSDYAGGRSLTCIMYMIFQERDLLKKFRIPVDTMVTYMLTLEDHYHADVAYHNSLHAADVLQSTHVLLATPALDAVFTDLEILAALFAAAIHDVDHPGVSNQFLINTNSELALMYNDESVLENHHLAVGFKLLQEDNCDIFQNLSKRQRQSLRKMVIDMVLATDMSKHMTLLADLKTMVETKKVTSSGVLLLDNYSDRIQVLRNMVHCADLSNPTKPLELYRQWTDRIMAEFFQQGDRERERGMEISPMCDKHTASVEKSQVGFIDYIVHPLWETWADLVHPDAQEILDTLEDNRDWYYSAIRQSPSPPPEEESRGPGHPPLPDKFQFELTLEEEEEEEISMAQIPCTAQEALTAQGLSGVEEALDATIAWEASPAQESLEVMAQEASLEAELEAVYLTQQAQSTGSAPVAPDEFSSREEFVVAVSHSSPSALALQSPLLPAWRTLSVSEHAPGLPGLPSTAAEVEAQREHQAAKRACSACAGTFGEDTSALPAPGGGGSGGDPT
row,SMILES,AC50
1,COc1cc(CCC(=O)CC(=O)CCc2ccc(O)c(OC)c2)ccc1O,2660 nM (active)
